# From PubChem BioAssay (NCATS)
# Activity calls are given as the source filed them. The call rests on the fitted dose curve; in most records, active means well fitted curve in the direction sought with a large enough effect; inconclusive means small, poorly fitted or top-dose-only effect, or effect the other way, or another doubt; inactive means no such curve, though single readings can be large or run the other way.
# Assay: Inducers of the Endoplasmic Reticulum Stress Response (ERSR) in human glioma: Validation (AID 504836)
# Conditions: human glioma cells, ER stress response reporter; series mostly up to 38.3 µM
# Procedure, shortened: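 Stably transfected U87-MG human glioma cells carrying a GRP78-based luminescent sensor were seeded at 1000 cells/well, pin-dosed with compounds and incubated 16 h. Luciferase reagent was then added, and end-point luminescence was read after 10 min at room temperature.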
row,SMILES,outcome
1,O=c1[nH]cnc2[nH]ncc12,inactive
2,O=C(O)CCCCCCCC(=O)O,inactive
3,CNCCCC12CCC(c3ccccc31)c1ccccc12,inactive
4,CC(=O)c1ccc(S(=O)(=O)NC(=O)NC2CCCCC2)cc1,inactive
5,CCOC(=O)C1=C(C)NC(C)=C(C(=O)OC)C1c1cccc([N+](=O)[O-])c1 (stereo not drawn),inactive
6,CC(C)C(=O)c1c(C(C)C)nn2ccccc12,inactive
7,C[N+](C)(C)CCOC(N)=O,inactive
8,CCOC(=O)c1cnc2c(cnn2CC)c1NN=C(C)C,inactive
9,NC1CCN(c2cccc(Cl)n2)CC1,inactive
10,COc1cc(NS(C)(=O)=O)ccc1Nc1c2ccccc2nc2ccccc12,inactive
11,COc1ccc2[nH]cc(CCNC(C)=O)c2c1,inactive
12,Clc1ccc2nsnc2c1NC1=NCCN1,inactive
13,CCO/C([O-])=N/c1c[n+](N2CCOCC2)no1,inactive
14,CC(C)NNC(=O)c1ccncc1,inactive
15,CC(C)NCC(O)c1cc(O)cc(O)c1 (stereo not drawn),inactive
16,Nc1ccc(S(=O)(=O)Nc2ccnn2-c2ccccc2)cc1,inactive
17,CCN(CC)CC#CCOC(=O)C(O)(c1ccccc1)C1CCCCC1 (stereo not drawn),inactive

row,SMILES,outcome
1,OCCN1CCN(CC/C=C2/c3ccccc3Sc3ccc(C(F)(F)F)cc32)CC1,inactive
2,CCCNC(C)C(=O)Nc1ccccc1C (stereo not drawn),inactive
3,CC(C)(Oc1ccc(C2CC2(Cl)Cl)cc1)C(=O)O (stereo not drawn),inactive
4,CC(C)NCC(O)c1ccc(NS(C)(=O)=O)cc1 (stereo not drawn),inactive
5,N[C@@H](COP(=O)(O)O)C(=O)O,inactive
6,O=C(O)CN(CCN(CC(=O)O)CC(=O)O)CCN(CC(=O)O)CC(=O)O,inactive
7,CCCCCCCCCCCCCCCC(=O)NCCO,inactive
8,NC(=O)N1c2ccccc2C=Cc2ccccc21,inactive
9,C[C@@H](O)[C@H]1C(=O)N2C(C(=O)O)=C(SCCN=CN)C[C@H]12,inactive
10,CO[C@@]1(NC(=O)CSCC#N)C(=O)N2C(C(=O)O)=C(CSc3nnnn3C)CS[C@@H]21,inactive
11,CCN1CCC[C@H]1CNC(=O)c1c(O)c(Cl)cc(Cl)c1OC,inactive
12,CCN(CC)C(=O)c1ccc(O)c(OC)c1,inactive
13,O=C1NCC2(CCN(CCc3ccccc3)CC2)O1,inactive
14,Cn1c(=O)c2[nH]cnc2n(C)c1=O,inactive
15,CC(=O)OCC(=O)[C@@]1(O)CC[C@H]2[C@@H]3CCC4=CC(=O)CC[C@]4(C)[C@H]3C(=O)C[C@@]21C,inactive
16,Nc1nc2ccc(OC(F)(F)F)cc2s1,inactive
